# Compound activity as filed in PubChem.
# TbPYK inhibitor: qHTS of Trypanosoma Brucei Inhibitors. pyruvate kinase (Trypanosoma brucei), Q57TT1. TbPYK enzyme, Kinase-Glo Plus ATP luminescence, 45 min. Potency, µM (top dose mostly 76.8 µM), inactives show at the highest dose activity, negative = inhibition, usual class: inhibitors. hit rate 0.12% among 410,000. AID 624173, 2012; note: potency is the fitted concentration of half-maximal effect; % is set by controls: 0 for no effect and ±100 for the full control effect; nearly all actives have a fitted effect of over 50% in size
#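 Luminescence from Kinase-Glo Plus, added after a 45-minute room-temperature reaction, served as the end-point read-out. The enzyme and substrate were preincubated with compound before ADP (130 uM final) initiated turnover. Concentration-effect curves came from normalized qHTS data.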
# Cycloheximide cs: Cycloheximide Counterscreen for Small Molecule Inhibitors of Shiga Toxin | cell reporter, cycloheximide protein synthesis inhibition counterscreen | max response, % | hit rate 12% among 300,000 | AID 2314, 2010; in the data active = max response mostly above about 13%, no sharp cut-off; inactive = mostly below about 14%; note: read at 38.3 µM for the half of the compounds with a filed dose; 0% is about no effect
# FBPA Giardia inh: qHTS Assay for Inhibitors of Fructose-1,6-bisphosphate Aldolase from Giardia Lamblia; A8B2U2; purified Giardia FBPA; hit rate 0.71% among 290,000; Potency, µM (titrated, usually from 59.6 µM), without a hit: at the top dose activity, negative = inhibition, actives largely listed as inhibitors; AID 2451, 2010; note: potency is the fitted concentration of half-maximal effect; % is set by controls: 0 for no effect and ±100 for the full control effect; nearly all actives have a fitted effect of over 55% in size
#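 Giardia FBPA (40 nM reagent) was preincubated 10 min at RT with compound (up to 57.5 uM final), then substrate plus GAPDH/TPI/NAD/arsenate coupling system with diaphorase/resazurin was added; resorufin fluorescence (525/598 nm) was read after 20 min.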
# Shiga inhibitor: A qHTS for Small Molecule Inhibitors of Shiga Toxin. inhibition, % at 38.7 µM. Vero cells, Shiga toxin protein synthesis inhibition reporter. hit rate 9.2% among 290,000; in the data active = inhibition mostly above about 28%, no sharp cut-off; inactive = mostly below about 43%; note: 0% is about no effect
# RE007 growth inh: qHTS Assay for Inhibitors of the HIV-1 protein Vpr | S. pombe RE007 Vpr strain, BacTiter-Glo ATP luminescence, 24 h | Potency, µM (doses to about 92.2 µM), for inactives: at the top dose activity change, negative = less growth, actives largely listed as inhibitors | hit rate 0.21% among 360,000 | AID 651644, 2012; active = well fitted falling curve with a large enough effect; inconclusive = small, poorly fitted or top-dose-only effect; inactive = no such curve, though single readings can be large or run the other way; note: potency is the fitted concentration of half-maximal effect; % is set by controls: 0 for no effect and ±100 for the full control effect; nearly all actives have a fitted effect of over 50% in size
#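 Fission yeast strain RE007, carrying one chromosomally integrated HIV-1 vpr copy, was seeded at OD 0.01 in PMG+AL medium with 23 nL pinned compound. After 24 h at 30 °C and 99% humidity, viability was read by BacTiter-Glo luminescence.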
# LmPK inh: qHTS Assay for Inhibitors of Leishmania Mexicana Pyruvate Kinase (LmPK). purified LmPK, Kinase-Glo ATP luminescence, 1 h. Potency, µM (series often up to 57.5 µM), without a hit: top-dose activity change, negative = inhibition, most hits filed as inhibitors. hit rate 0.37% among 290,000; note: potency is the fitted concentration of half-maximal effect; % is set by controls: 0 for no effect and ±100 for the full control effect
# Target sequence (Q27686 whole entry, looked up): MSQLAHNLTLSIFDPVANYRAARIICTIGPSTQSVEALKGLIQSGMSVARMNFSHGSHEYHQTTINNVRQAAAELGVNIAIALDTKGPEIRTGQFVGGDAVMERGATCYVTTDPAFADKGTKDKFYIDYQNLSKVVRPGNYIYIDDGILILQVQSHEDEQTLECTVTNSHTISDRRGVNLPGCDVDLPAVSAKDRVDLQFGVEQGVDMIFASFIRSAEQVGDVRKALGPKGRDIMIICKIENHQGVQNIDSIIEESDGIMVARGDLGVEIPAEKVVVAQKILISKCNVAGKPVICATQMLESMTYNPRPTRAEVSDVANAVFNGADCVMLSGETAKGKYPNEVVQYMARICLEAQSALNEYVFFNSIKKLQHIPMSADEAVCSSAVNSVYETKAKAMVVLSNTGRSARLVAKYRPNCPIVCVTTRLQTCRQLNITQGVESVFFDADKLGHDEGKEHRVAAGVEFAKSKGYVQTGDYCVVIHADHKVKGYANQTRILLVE
#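 Purified LmPK (0.1 nM) with 0.5 mM PEP and 0.1 mM ADP in imidazole buffer pH 7.2 with MgCl2/KCl, 1 h at room temperature. ATP formed was read by luciferase luminescence and normalized to no-enzyme and uninhibited controls.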
# * = called active by the depositor; ? = inconclusive; . = no result shown; [ ] = another dose, or the depositor's remark. The sample as a whole holds a higher share of hits than the screen did. Unless noted, calls come from the whole dose curve; as a rule, active = well fitted curve in the direction sought with a large enough effect; inconclusive = small, poorly fitted or top-dose-only effect, or another doubt; inactive = no such curve, though single readings can be large; an effect the other way counts as inactive or inconclusive.
SMILES,TbPYK inhibitor,Cycloheximide cs,FBPA Giardia inh,Shiga inhibitor,RE007 growth inh,LmPK inh
CC1CCCN(S(=O)(=O)c2ccc(N3CCCCS3(=O)=O)cc2)C1 (stereo unspecified),-6%,.,.,.,.,.
COc1ccc(Cn2c(C3CC3)nc3ccc(NC(=O)c4cccnc4)cc3c2=O)cc1,-2%,22*,1%,54*,0%,-7%
CCSc1nc(C2CC2)cc(-c2cccs2)c1C#N,-5%,16*,7%,10,-7%,1%
Cc1ccccc1CSCC(=O)N1CCN(c2ccccc2)CC1,0%,23*,1%,70*,17%,2%
CC(N)=Nc1ccc([N+](=O)[O-])cc1,8%,-2,0%,-6,-13%,-3%
COc1ccc(C)c2sc(=NC(=O)c3ccccc3)n(C)c12,-3%,18*,-1%,69*,-9%,-15%
COc1ccc2c(C)c(CC(=O)NCc3ccc(C)cc3)c(=O)oc2c1OC,2%,.,.,.,.,.
CC(C)(C)C(=O)COC(=O)c1ccc(N)c([N+](=O)[O-])c1,-5%,43*,-2%,83*,-8%,-22%
Fc1cccc2sc(Nc3nc4cc5c(cc4s3)OCCO5)nc12,-2%,51*,14%,96*,?,-4%
CCn1ccc2cc(S(=O)(=O)N3CCCN(C(=O)Nc4ccc(C)cc4)CC3)ccc21,-2%,.,.,.,.,.
COC(=O)c1c(NC(=O)c2ccccc2)sc(C(=O)c2ccccc2)c1C,4%,2,1%,-13,26%,-2%
COc1c(Cl)cc(C(=O)Nc2cccc(-c3nc4ccccc4[nH]3)c2)cc1Cl,-2%,.,.,.,.,.
Cc1ccc(S(=O)(=O)N[C@H]2COC(=O)C/C=C\[C@@H](C)COC(=O)C/C=C\[C@@H]2C)cc1,.,.,2%[12.9 µM],.,.,.
Nc1nnc(SCc2cccc(C(F)(F)F)c2)s1,0%,11*,0%,18,-5%,4%
CCc1c(C)nc2nncn2c1NCc1ccccc1,-8%,.,.,.,.,.
COc1ccccc1CNc1cc(-c2ccccc2OC)ncn1,.,.,-7%,.,.,.
Cc1ccc2nc(N/C(=N/S(=O)(=O)c3ccc(F)cc3)c3ccccc3)sc2c1,0%,48*,6%,132*,-5%,-10%
Cc1cnc(NC(=O)c2ccncc2)s1,-4%,17*,-9%,36*,15%,-9%
CNC(=S)N/N=C(\C)c1ccc(C(C)(C)C)cc1,4%,24*,-3%,30*,0%,1%
O=C(Nc1ccccc1)c1ccc(-c2ccccc2Cl)o1,2%,38*,-14%,58,-5%,-8%
COC(=O)c1ccc(NC(=O)c2ccc(CN3CCOCC3)cc2)cc1,?,1,2%,-3,-2%,-5%
CC1(C)CC(=O)C(C=Nc2ccc3[nH]ncc3c2)=C(O)C1,4%,37*,?,33*,-3%,-2%
Cc1ccc(NC(=O)CN2CCN(C3CCCCC3)C(=O)C2=O)cc1,-18%,.,.,.,.,.
COc1ccc(Br)cc1/C=N/NC(=O)c1cccnc1,2%,1,1%,-10,3%,-5%
CSc1nnc(NC(=O)c2nc(S(=O)(=O)Cc3cccc(C)c3)ncc2Cl)s1,-6%,62*,.,104*,-6%,-8%
SMILES,TbPYK inhibitor,Cycloheximide cs,FBPA Giardia inh,Shiga inhibitor,RE007 growth inh,LmPK inh
CCCn1c(N2CCN(C(=O)Nc3ccc(Cl)cc3)CC2)nc2ccccc21,7%,-2,1%,12,-10%,2%
Cc1nc2ccc(NC(=O)c3ccc(S(=O)(=O)N(C)c4ccccc4)cc3)cc2s1,5%,7,-2%,-3,3%,1%
O=[N+]([O-])c1ccccc1N/N=C/c1c[nH]c2ccccc12,-15%,67*,-7%,88*,-17%,-22%
COc1ccc(N2CCN(S(=O)(=O)c3ccc4c(c3)CC(C)N4C(C)=O)CC2)cc1 (stereo unspecified),-6%,.,.,.,.,.
CCOC(=O)c1c(NC(=O)Cc2coc3cc(C)ccc23)sc2c1CCCC2,-7%,.,.,.,.,.
CC1(C)CC(=O)C(C(N)=NC(=O)c2ccccc2)=C(O)C1,-7%,39*,-1%,70*,-6%,0%
CCCc1cc(=O)oc2cc(OCC(=O)Nc3cc(C)on3)ccc12,-9%,1,3%,-1,0%,0%
C/C(=N/NC(=O)c1ccc(C)s1)c1cccc(NC(=O)c2ccoc2C)c1,-5%,32*,.,37,-3%,-12%
Nc1c2c(nc3ccccc13)CCCC2=O,-4%,17*,-18%,14,14%,1%
Cc1cc(C)c2oc(-c3ccc(C)c(NC(=S)NC(=O)/C=C/c4ccco4)c3)nc2c1,10%,29*,-3%,44*,-6%,-2%
COc1ccc(C2=C(Nc3ccc(Br)c(C)c3)c3ccccc3C2=O)cc1,0%,.,.,.,.,.
COCCC1CCCCN1C(=O)c1ccc2nc(Cc3ccccc3F)oc2c1 (stereo unspecified),-15%,61*,-10%,97*,14%,-3%
Nc1ccc2nc(CCCCCCc3nc4ccc(N)cc4[nH]3)[nH]c2c1,0%,-3,-28%,-4,-7%,8%
O=C/C(=C\Nc1ccccn1)c1nc2cc(Cl)ccc2o1,-6%,47*,-4%,63*,-15%,3%
COc1ccc(CNc2nc(-c3cccnc3)nn2C(=O)c2ccco2)cc1,1%,3,11%,-2,-16%,2%
CCc1ccc(OC(=O)Nc2ccccc2)cc1,3%,13*,1%,13,-22%,-6%
N#C/C(=C/c1cn(-c2ccccc2)nc1-c1cccc(S(=O)(=O)N2CCCC2)c1)C(=O)NCc1ccco1,-2%,9,-1%,34*,-4%,3%
O=C(N/N=C/c1ccc(OCc2ccccc2)cc1)c1cc[n+](Cc2ccccc2)cc1,4%,20*,4%,37*,-29%,-3%
O=C(CSCc1nc2cccnc2n1C1CCCCC1)NCc1cccc(Br)c1,-1%,.,.,.,.,.
Nc1cc(C(=O)O)ccc1Nc1ccccc1,2%,8,-20%,14,1%,-9%
CCCN1CCC(=O)N([C@H](CSc2ccc(C)cc2)Cc2ccccc2)CC1,2%,-4,3%,-6,-2%,4%
CCC(CC)C(=O)Nc1ccc(-c2cn3cccnc3n2)cc1,3%,14*,6%,31*,-5%,1%
CN1C(=O)c2cccc3c(S(=O)(=O)Nc4cccc(C(=O)O)c4)ccc1c23,-15%,.,.,.,.,.
O=C(NN=C1CCCC1)c1cc(O)cc(O)c1,-10%,5,.,-30,14%,-4%
